This note sets out measurements from ChEMBL document CHEMBL3988442, “University of Dundee, Small-Polar-MMV Screening Library” (2021).

SMILES strings stand for the structures. The whole screen tested about 48,000 compounds, of which about 13,000 (27%) showed an effect of 50% or more. This is one part of the list.

The subject of the test is Wolbachia pipientis. Nature of the test: Anti-Wolbachia Cell-Based Screen. To be noted: 5 µM. The format is functional. Also noted: scale not given: in the data most compounds retested in dose-response had high values.
Take `CC(C)Cn1cncc1CNC1CCCNC1` (stereo not drawn): the “Percent Effect” value is given as 2.5%.

Consider `Cc1nn(C)c2cnn(C(C)C(=O)NCc3cccnc3)c12` (stereo not drawn), for which the “Percent Effect” value is given as 10.06%.

Turning to `CN(C)c1nc(N2CCCC2)nc2c1CCN(C(=O)c1ccoc1)CC2`, the “Percent Effect” value is on record as -4.722%.

On to `COC(=O)c1ccc(Cn2nc(C)cc2C)c(OC)c1`, for which the “Percent Effect” value stood at -3.306%.

With `OC(COCc1cccs1)CSc1nnc2ccccn12` (stereo not drawn), the “Percent Effect” value was found to be 9.754%.

As for `Cc1csc(N2CCCN(C(=O)C(C(C)C)n3cncn3)CC2)n1` (stereo not drawn), the “Percent Effect” value is -4.935%.

For the compound `O=C(O)C(F)(F)F.O=C(c1cocn1)N1CCC2(CC1)COC(COCc1ccccn1)C2` (stereo not drawn), the “Percent Effect” value amounted to -10.48%.

For `CCOCCC(=O)NC(Cc1ccc(C)cc1)c1ccccn1` (stereo not drawn), the “Percent Effect” value is listed as 30.55%.

In the case of `CCCc1nc(CN2CCOC(Cn3cncn3)C2)cs1` (stereo not drawn), the “Percent Effect” value was 112.9%.

Turning to `O=C(O)[C@@H]1CN(C(=O)c2cc(C3CC3)n[nH]2)C[C@H]1c1cccc(F)c1`, the “Percent Effect” value worked out at -7.697%.

As to `Cc1ccnc(NC(=O)c2ccc(C)o2)c1`, the “Percent Effect” value amounted to -0.4749%.

On to `O=C(c1cc[nH]n1)N1CCc2c(nc(N3CCCCC3)[nH]c2=O)C1`, for which the “Percent Effect” value amounted to 120.1%.

Regarding `CN(C)CCn1c2c(ccc1=O)CC(NC(=O)c1cnccn1)CC2.O=C(O)C(F)(F)F` (stereo not drawn), the “Percent Effect” value worked out at 97.98%.

`O=C(c1cc(Cl)c[nH]c1=O)N1C[C@@H]2CC[C@H](C1)N(Cc1ccccc1)C2`: the “Percent Effect” value is given as 80.73%.

`CN(C)C(=O)NC1COC2(CCN(C(=O)c3ccc(Cl)cc3)CC2)C1` (stereo not drawn): the “Percent Effect” value is -7.709%.

Regarding `CCc1nc(CCNc2ncccn2)sc1C`, the “Percent Effect” value was -26.63%.

Consider `O=C(NC[C@H]1OC[C@@H](NCc2ccccc2)[C@@H]1O)Nc1ccccc1`, for which the “Percent Effect” value is recorded as -15.87%.

Consider `O=C(CCNCC(F)(F)F)N1CCC(Nc2cccnn2)CC1`, for which the “Percent Effect” value is -5.357%.

For `COc1cc(/C=C/c2ncc(C(=O)O)s2)cc(OC)c1`, the “Percent Effect” value is 4.44%.

Take `Cc1ccc(=O)n(CC2(O)CCN(Cc3c(F)cccc3F)CC2)n1`: the “Percent Effect” value turned out to be 89.56%.

In the case of `Cc1nnc(NC(=O)CN2CCc3nn(C)c(=O)cc3C2)s1`, the “Percent Effect” value is given as 86.83%.

With `CCn1ccnc1CN1CCOC(CNc2cccnn2)C1` (stereo not drawn), the “Percent Effect” value stood at 10.18%.

As to `CC1CCN(S(=O)(=O)N2C[C@H](c3ccccc3)[C@@H](N)C2)CC1`, the “Percent Effect” value is reported as -3.535%.

As to `CN(Cc1ccco1)Cc1ccccc1CNC(=O)c1ccc[nH]1`, the “Percent Effect” value is on record as 22.22%.

With `CCC(C)Oc1cc(C(=O)N(c2cccnc2)C(C)C)ccn1` (stereo not drawn), the “Percent Effect” value came out at -13.41%.

`CCc1ccccc1NC(=O)c1cccc(N(C)S(C)(=O)=O)c1C`: the “Percent Effect” value worked out at 92%.

For `CC(C)NC1CCc2c(ccc(=O)n2CCN(C)C)C1.O=C(O)C(F)(F)F.O=C(O)C(F)(F)F` (stereo not drawn), the “Percent Effect” value is on record as 8.884%.

`COc1ncccc1C(=O)N1C[C@@H]2COC[C@]2(CN(C)C)C1.O=C(O)C(F)(F)F.O=C(O)C(F)(F)F`: the “Percent Effect” value is on record as -15.94%.

Regarding `C[C@@H]1CN(Cc2ccc(-c3ccncc3)cc2F)CC(C(N)=O)O1` (stereo partly drawn), the “Percent Effect” value came to -2.76%.

Turning to `Cn1cc(-c2csc(N3CCOCC3)n2)cn1`, the “Percent Effect” value is reported as -6.106%.

In the case of `O=C1CCCN1CC1CCCCN1C(=O)Nc1cccc(F)c1` (stereo not drawn), the “Percent Effect” value is -9.718%.

Regarding `O=C(CC(F)(F)F)N1C[C@H]2CC[C@@H]1CN(Cc1ccccc1)C2`, the “Percent Effect” value worked out at -26.8%.

With `CN(C)C(CNC(=O)c1nc(N2CCOCC2)ncc1Cl)c1ccco1` (stereo not drawn), the “Percent Effect” value is recorded as -7.125%.

For the compound `O=C(NS(=O)(=O)Cc1ccon1)c1ccsc1`, the “Percent Effect” value is given as -7.233%.

For the compound `Nc1nc2c(c(=O)[nH]1)CCN(C(=O)c1cccc3nccnc13)C2`, the “Percent Effect” value is recorded as 6.132%.

Turning to `CSc1ncc(CNCC2(N3CCCCC3)Cc3ccccc3C2)cn1`, the “Percent Effect” value is -2.025%.

Turning to `COc1cc(F)ccc1C(C(=O)O)N(C)CCN1CCOCC1` (stereo not drawn), the “Percent Effect” value is recorded as -4.538%.

Turning to `OCCOc1cc(F)ccc1NCc1nc(-c2ccoc2)no1`, the “Percent Effect” value is -6.724%.

As for `Cl.Cn1cc(CN(Cc2ccccc2)Cc2ccccn2)cn1`, the “Percent Effect” value turned out to be 101.3%.

Consider `Cc1nc2c(c(N3CCCOCC3)n1)CCN(C(=O)N1CCCC1)CC2`, for which the “Percent Effect” value is 0.8074%.

Turning to `COc1ccc(NC(=O)C2OC(c3cccs3)=NN2C(C)=O)cc1` (stereo not drawn), the “Percent Effect” value is 116.4%.

`CS(=O)(=O)NCCC(=O)N1CCN(S(=O)(=O)c2ccc(Br)cc2)CC1`: the “Percent Effect” value was 3.27%.

For the compound `O=C(NCCNc1ccc(C(F)(F)F)cn1)c1ccc(Br)cc1`, the “Percent Effect” value is 145.4%.

For the compound `CCOc1cccc(CNC(C)c2ccc(-n3ccnc3)cc2)c1O` (stereo not drawn), the “Percent Effect” value is given as -2.856%.

For the compound `Cc1ocnc1C(=O)N[C@H]1CN(CC2CCC2)C[C@@H]1C(C)C`, the “Percent Effect” value is reported as 16.35%.

`Cn1c(C2CC2)nc2c1CCN(CC(=O)Nc1nncs1)C2`: the “Percent Effect” value was found to be -1.4%.

Regarding `Cn1nc(CN2CCCN(C3CCCC3)CC2)c2c(Cl)cccc21`, the “Percent Effect” value is listed as 4.033%.

As to `CC(=O)NCc1nnn2c1CN(c1ncc(C)cn1)CCC2`, the “Percent Effect” value is reported as 101.7%.
